# Data as given in PubChem BioAssay (NCATS).
# Records with an inconclusive call do not appear. Active and inactive are the calls of the source. Calls come from the whole dose curve; as a rule, active = well fitted inhibition curve with a large enough effect; inconclusive = small, poorly fitted or top-dose-only effect; inactive = no such curve, though single readings can be large or run the other way.
# Experiment: Primary qHTS for inhibitors of nuclear receptor binding SET domain protein 2 (NSD2) in an RCH-ACV wild type WT cells (2C) (AID 1645877); note: nearly all actives have a fitted effect of over 70% in size
# Details: RCH-ACV (leukaemia line) NSD2 WT (2C) viability, CellTiter-Glo, 72 h; series mostly up to 44.9 µM; activity change, negative = cell killing: at the top concentration
# % is set by controls: 0 for no effect and ±100 for the full control effect.
SMILES,outcome,"activity change, negative = cell killing"
O=C(NCCCN1CCOCC1)c1ccc(Cl)cc1,inactive,
Cc1ccccc1N=Nc1ccc(N=Nc2c(O)ccc3ccccc23)c(C)c1,inactive,
COc1cc(C(=O)NCCCCCC(=O)O)cc(OC)c1OC,inactive,
COC(=O)c1ccc(O)cc1,,6.97% (inactive)
CC(C)CCCC(C)CCCC(C)CCCCC(C)CCCC(C)CCCC(C)C (stereo unspecified),,-2.11% (inactive)
Cc1c(I)c(=O)n(-c2ccccc2)n1C,,3.53% (inactive)
C[C@@H]1CCC[C@H](C)N1,,4.12% (inactive)
COC(=O)c1ccccc1C(=O)c1ccc(OCCN2CCCCC2)cc1,,-12.6% (inactive)
CO[C@@]1(NC(=O)C(C(=O)O)c2ccc(O)cc2)C(=O)N2C(C(=O)O)=C(CSc3nnnn3C)CO[C@@H]21 (stereo partly specified),inactive,
CC1CC(OC(=O)c2ccccc2O)CC(C)(C)C1 (stereo unspecified),,7.66% (inactive)
CCCC(O)C(CC)CO (stereo unspecified),,8.69% (inactive)
CC(CN(C)C)C(C)(O)Cc1ccc(Cl)cc1 (stereo unspecified),,-11.3% (inactive)
COCC(=O)Nc1c(I)c(C(=O)NCC(O)CO)c(I)c(C(=O)N(C)CC(O)CO)c1I (stereo unspecified),,1.09% (inactive)
O=C(O)[C@@H]1[C@H]2C[C@H]3c4[nH]c5ccccc5c4CCN3C[C@@H]2CC[C@@H]1O,,-9.22% (inactive)
CCCCCC(C)N (stereo unspecified),,3.26% (inactive)
Nc1ccncc1N,,-5.89% (inactive)
